Experimental findings from PubChem BioAssay (NCATS) are described below.

Each structure is given as a SMILES string. Results filed as inconclusive are left out. Where a call stands in place of a potency, no number is given. Calls of active or inactive are those of the source. The call rests on the fitted dose curve.

A short description of the test: Cytotoxicity counterscreen for inhibitors of SARS-CoV-2 cell entry (AID 1645845). Further: nearly all actives have a fitted effect of over 50% in size. Conditions: cell viability (SARS-CoV-2 entry assay cells); series mostly up to 57.1 µM. Summed up: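 HEK293-ACE2 cells (Expi293F stably expressing human ACE2) seeded overnight, then compound for 1 h plus 48 h at 37C. Viability as ATP content by luminescence; normalized to wells with cells and media-only wells.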
Background: Counterscreens check selectivity or assay interference.
As for `O=c1[nH]c(=O)c2[nH]c(=O)[nH]c2[nH]1`, the outcome was “inactive [at 11.3 µM]”.

As for `O=C(O)[C@H](O)[C@@H](O)[C@H](O[C@@H]1O[C@H](CO)[C@H](O)[C@H](O)[C@H]1O)[C@H](O)CO`, the Potency result was “inactive”.

Consider `NS(=O)(=O)c1cc2c(cc1Cl)NC(C1CC3C=CC1C3)NS2(=O)=O` (stereo not given), for which the Potency result was “inactive”.

Take `CN(C)CCn1nnnc1SCC1=C(C(=O)O)N2C(=O)[C@@H](NC(=O)Cc3csc(N)n3)[C@H]2SC1`: the Potency entry is “inactive”.

For the molecule `CC(C)(C)c1ccc(C(O)CCCN2CCC(C(O)(c3ccccc3)c3ccccc3)CC2)cc1` (stereo not given), the Potency entry is “inactive”.

Turning to `CCC(C)(C)c1ccc(CC(C)CN2C[C@@H](C)O[C@@H](C)C2)cc1` (stereo not given in full), the Potency result is “inactive”.

Consider `COc1cc(O)c(C(=O)c2ccccc2)cc1S(=O)(=O)O`, for which the Potency entry is “inactive”.

`COc1cc(N)c(Cl)cc1C(=O)NC1CCN(CCCOc2ccc(F)cc2)CC1OC` (stereo not given): the Potency result is “inactive”.

Take `Cc1cccc(N(C)C(=S)Oc2ccc3ccccc3c2)c1`: the Potency result is “inactive”.

Regarding `Cc1ccc(Cl)c(OCC(O)CNC(C)(C)C)c1` (stereo not given), the Potency result is “inactive”.

`CC1CCCCN1CCCOC(=O)c1ccc(OC2CCCCC2)cc1` (stereo not given): the Potency result was “inactive”.

Take `Clc1ccc2c(c1)CCc1cccnc1C2=C1CCNCC1`: the Potency entry is “inactive”.

Regarding `Cc1c(C)c2c(c(C)c1OC(=O)CCC(=O)OCCO)CC[C@@](C)(CCC[C@H](C)CCC[C@H](C)CCCC(C)C)O2`, the Potency entry is “inactive”.

Turning to `CN(C)CCOC1=Cc2ccccc2Sc2ccc(Cl)cc21`, the Potency entry is “inactive”.

On to `CCN(CCCc1ccccc1)CCCc1ccccc1`, for which the Potency entry was “inactive”.

In the case of `Cc1ccc(/C(=C\CN2CCCC2)c2ccccn2)cc1`, the Potency result was “inactive”.

Take `C=C1C(=C/C=C2\CCC[C@]3(C)[C@@H]([C@H](C)/C=C/[C@@H](O)C4CC4)CC[C@@H]23)C[C@@H](O)C[C@@H]1O`: the Potency entry was “inactive”.

With `CC[N+]1(CC)CCC(=C(c2ccccc2)c2ccccc2)C1C` (stereo not given), the Potency entry is “inactive”.

On to `CN1CCCC(n2nc(Cc3ccc(Cl)cc3)c3ccccc3c2=O)CC1` (stereo not given), for which the Potency entry is “inactive”.

Regarding `Clc1ccc(Cn2c(CN3CCCC3)nc3ccccc32)cc1`, the Potency result was “inactive”.
